Source: the supplement of paper PMC7156485
± gives the standard deviation of the averaged measurements.
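Note: TDF denotes transformed human dermal fibroblasts of mesenchymal origin.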

These compounds were tested on HCC1569 (assay: cell number relative to DMSO (% of DMSO); higher = more cells (less growth inhibition / toxicity)). Conditions: concentration: 10 µM; 24 h.
In short: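 H1.0 nuclear intensity or cell number is stated as percent of the plate control, based on the median of replicates, and HCC1569 values were smoothed for positional effects. These came from HCC1569 and TDF cells treated with compounds at 10 µM for 24 h at 37 °C in triplicate, then fixed in 3.7% formaldehyde and stained with a rabbit anti-H1.0 antibody, an AlexaFluor 647 secondary and DAPI.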
`CN(C)C(=O)Oc1cc(OC(=O)N(C)C)cc(C(O)CNC(C)(C)C)c1.Cl` (centres undefined) showed a cell number of 104. In the case of `CS(=O)(=O)O.O.Oc1ccc2c3c1OC1c4oc5ccccc5c4CC4(O)C(C2)N(CC2CC2)CCC314` (centres undefined) [Naltriben methanesulfonate hydrate], the cell number is reported as 98.9. `CCCCCC1OC1CC=CCCCCCCCC(=O)O` (centres undefined) [Leukotoxin B (12,13-EODE)] was tested, and the cell number was 105. `CN1C2CCC1CC(OC(=O)c1cc(Cl)cc(Cl)c1)C2` (centres undefined) [3-Tropanyl-3,5-dichlorobenzoate] gave a cell number of 100. `COc1cc2c(cc1OC)C(C)NCC2` (centres undefined) [Salsolodine] gave a cell number of 105. In the case of `Br.COC(=O)C1=CCCN(C)C1` [Arecoline hydrobromide], the cell number is reported as 101. `Cc1cc(O)c2c(=O)c3c(O)cc(O)c4c5c(O)cc(O)c6c(=O)c7c(O)cc(C)c8c1c2c(c34)c(c78)c65` [Hypericin] showed a cell number of 103 ± 2.1. `CCCN1CCOC2c3cc(O)ccc3OCC21.Cl` (racemic) was tested, and the cell number was 104. `NC(Cn1cc(I)c(=O)[nH]c1=O)C(=O)O` (centres undefined) [S-5-Iodowillardiine] showed a cell number of 107. Work on `COc1ccc2c(c[n+](C)c3c4cc5c(cc4ccc23)OCO5)c1OC.[Cl-]` [Chelerythrine] yielded a cell number of 114. For `CCC1(C2OC(C3OC(O)(CO)C(C)CC3C)CC2C)CCC(C2(C)CCC3(CC(O)C(C)C(C(C)C(OC)C(C)C(=O)[O-])O3)O2)O1.[Na+]` (centres undefined) [Monensin], the cell number was 90.4. Work on `CC(C)(C)c1o[nH]c(=O)c1CC(N)C(=O)O` (centres undefined) yielded a cell number of 98.3. `CCN1CC2(C)CCC(O)C34C5CC6C(OC)CC(O)(C(CC23)C14)C5C6O` (centres undefined) [Karakoline] was tested, and the cell number was 103.2 ± 0.75. `CCCCCC=CCC=CCCCCCCCC(=O)NCCO` [Anandamide (18:2,n-6)] showed a cell number of 100. `C[C@]12CC[C@@H](O)C[C@@H]1CC[C@@H]1[C@@H]2CC[C@]2(C)[C@@H](O)CC[C@@H]12` [5alpha-Androstane-3alpha,17beta-diol] showed a cell number of 103. With `NC(C(=O)O)c1cc(=O)[nH]o1` (racemic) the cell number was 104. With `c1cc2c(cc1C1OCC3C(c4ccc5c(c4)OCO5)OCC13)OCO2` (single isomer, unassigned; (-)) [(-)-Asarinin] the cell number was 98.4. In the case of `CS(=O)(=O)O.S=C=Nc1cccc(C2(N3CCCCC3)CCCCC2)c1` [Metaphit methanesulfonate], the cell number is reported as 106. `CC12CCC3C(CC=C4CC(O)CCC43C)C1CCC2=O` (centres undefined) [Dehydroepiandrosterone] showed a cell number of 105. `O.O=P1(N(CCCl)CCCl)NCCCO1` (centres undefined) [Cyclophosphamide monohydrate] showed a cell number of 79.6. In the case of `Cl.O=C1CC2OCC=C3CN4CCC56c7ccccc7N1C5C2C3CC46` (centres undefined), the cell number is reported as 103 ± 5.8. Compound `CC(C)CC(NP(=O)([O-])OC1OC(C)C(O)C(O)C1O)C(=O)NC(Cc1c[nH]c2ccccc12)C(=O)[O-].[Na+].[Na+]` (centres undefined) [Phosphoramidon disodium] has a cell number of 99.6. `CCn1cc(C(=O)[O-])c(=O)c2ccc(C)nc21.[Na+]` [Nalidixic acid sodium] showed a cell number of 107. In the case of `CC(C)C1(NC(=O)C2C=C3c4cccc5[nH]cc(c45)CC3N(C)C2)OC2(O)C3CCCN3C(=O)C(Cc3ccccc3)N2C1=O` (centres undefined) [Ergocristine], the cell number is reported as 102. `CCCCCC=CCC(C=CC=CCC=CCCCC(=O)O)OO` (centres undefined) gave a cell number of 102. In the case of `COC(=O)N1CCN(C(=O)Cc2ccc(Cl)c(Cl)c2)C(CN2CCCC2)C1.O=C(O)C=CC(=O)O` (centres undefined), the cell number is reported as 100. `BrC1C(Br)C(Br)C(Br)C(Br)C1Br` (centres undefined) showed a cell number of 101. Compound `COc1ccc(C(=O)OC2CCC3(C)C4CCC5C6(O)CC(O)C7(O)C(CN8CC(C)CCC8C7(C)O)C6(O)CC53OC24O)cc1OC` (centres undefined) [Veratridine] has a cell number of 107. `CC1C(=O)OC2CCN3CC=C(COC(=O)C(C)(O)C1(C)O)C23` (centres undefined) [Monocrotaline] showed a cell number of 102. Compound `CCCCCC=CCC=CCC=CCC=CCCCC(=O)NC(C)CO` [(R)-Methandamide] has a cell number of 107. In the case of `CCCC(C)(COC(N)=O)COC(=O)NC(C)C` (centres undefined) [Carisoprodol], the cell number is reported as 97.4. `C#C[C@]1(O)CC[C@H]2[C@@H]3CC[C@H]4Cc5nc6nc7ccccc7n6cc5C[C@]4(C)[C@H]3CC[C@@]21C` gave a cell number of 74.8. Compound `Cl.O=C1CCC2(O)C3Cc4ccc(O)c5c4C2(CCN3CC2CC2)C1O5` (centres undefined) [Naltrexone.HCl] has a cell number of 101. Work on `CCCCCCCCCCCCCC(=O)OC1C(C)C2(O)C(C=C(CO)CC3(O)C(=O)C(C)=CC32)C2C(C)(C)C12OC(C)=O` (centres undefined) [Phorbol 12-myristate 13-acetate] yielded a cell number of 99 ± 4.3. Work on `CN(C)C(=O)C(CCN1CCC(O)(c2ccc(Cl)cc2)CC1)(c1ccccc1)c1ccccc1.Cl` [Loperamide hydrochloride] yielded a cell number of 84.8. For `CC1(CO)C(O)CCC2(C)C1CCC1CC3CC12CCC3(O)CO` (centres undefined) [Aphidicolin], the cell number was 79.6. In the case of `CCCCCC=CCC=CCC=CCC=CCCCCCC(=O)NCCO` [Anandamide (22:4,n-6)], the cell number is reported as 102. For `COc1cc(CC(C)N)c(OC)cc1I.Cl` (racemic), the cell number was 101. In the case of `CCC=CCC(C=CC=CCC=CCC=CCCCC(=O)O)OO` (centres undefined), the cell number is reported as 101.
